Design in all cases: species or system human, MV4-11 + K-562 + COLO205 + SK-N-BE2 + OVCAR-8
The subject of experiment [1] is PRKG1. The conditions noted are these: read-out: apparent Kd, n = 1.
The subject of experiment [2] is AXL. The note with it: read-out: apparent Kd, n = 1.
For experiment [3], the system named is CSK. The note with it: read-out: apparent Kd, n = 1.
Experiment [4] deals with EPHA1. The note with it: read-out: apparent Kd, n = 1.
Experiment [5] has as its system EPHB3. The note with it: read-out: apparent Kd, n = 1.
Experiment [6] concerns FYN. The conditions noted are these: read-out: apparent Kd, n = 1.
In experiment [7] the test system is LYN. The conditions noted are these: read-out: apparent Kd, n = 1.
The test system of experiment [8] is MTOR. The note with it: read-out: apparent Kd, n = 1.
For experiment [9], the system named is PIK3CG. The note with it: read-out: apparent Kd, n = 1.
The test system of experiment [10] is RIPK2. The conditions noted are these: read-out: apparent Kd, n = 1.
Experiment [11] deals with ULK1. The note with it: read-out: apparent Kd, n = 1.
Experiment [12] has as its system TGFBR2. The conditions noted are these: read-out: apparent Kd; compound concentrations:100 nM and 1000 nM (sheet 'Samples'); n = 1.
Experiment [13] deals with CDC42BPG. The conditions noted are these: read-out: apparent Kd, n = 1.
Experiment [14] deals with CDK2. The note with it: read-out: apparent Kd; compound concentrations: 100 nM and 1000 nM (sheet 'Samples'), CATDS: 7.0892729990410901E-3; n = 1.
The subject of experiment [15] is IRAK3. The conditions noted are these: read-out: apparent Kd; compound concentrations: 100 nM and 1000 nM (sheet 'Samples'), CATDS: 1.44351207371401E-2; n = 1.
Experiment [16] concerns PDGFRB. The note with it: read-out: apparent Kd; compound concentrations: 100 nM and 1000 nM (sheet 'Samples'), CATDS: 6.5181238774795402E-3; n = 1.
Experiment [17] has as its system CDC42BPA. The conditions noted are these: read-out: apparent Kd, n = 1.
For experiment [18], the system named is ROCK1. The conditions noted are these: read-out: apparent Kd, n = 1.
[19] abbreviates: compound concentrations:100 nM and 1000 nM (sheet 'Samples').

The structures appear in SMILES notation. Like-named read-outs stand apart in the source and are kept apart here.

`CCn1c(-c2nonc2N)nc2c(C#CC(C)(C)O)nc(OCCN)cc21.CCn1c(-c2nonc2N)nc2c(C#CC(C)(C)O)nc(OCCN)cc21.Cl.Cl` [GSK902056A]: in [1] (setting [19]), the potency estimated from few doses is 1230 nM.

`CN1C[C@@H]2Cn3c(c(C4=C(c5cn(C)c6ccccc56)C(=O)NC4=O)c4ccccc43)C[C@H]2C1.Cl` [RO0320234-001]: the potency estimated from few doses in [2] (setting [19]) was 1340 nM; in experiment [3] (setting [19]), 552 nM; in experiment [4] (setting [19]), 368 nM; in experiment [5] (setting [19]) it was 1030 nM; in [6] (setting [19]), 209 nM; in experiment [7] (setting [19]), 158 nM. The potency estimated from few doses was 186 nM in [8] (setting [19]), 1400 nM in experiment [9] (setting [19]), 407 nM in experiment [10] (setting [19]) and 768 nM in experiment [11] (setting [19]).

In the case of `CONC1=NC(=O)/C(=C/c2ccc3ncccc3c2)S1` [RO4613269-000], in [9] (compound concentrations: 100 nM and 1000 nM (sheet 'Samples'), CATDS: 0.172527207279461), the potency estimated from few doses was 606 nM.

For `Clc1cc(Cl)cc(Nc2ccnc(Nc3cc(Cl)cc(Cl)c3)n2)c1` [GSK175726A], the potency estimated from few doses in [2] (compound concentrations: 100 nM and 1000 nM (sheet 'Samples'), CATDS: 8.4752300032334103E-3) was 1710 nM; in [3] (compound concentrations: 100 nM and 1000 nM (sheet 'Samples'), CATDS: 1.17668577174877E-2), 462 nM; in [4] (compound concentrations: 100 nM and 1000 nM (sheet 'Samples'), CATDS: 1.41379738320296E-2), 280 nM; in experiment [5] (compound concentrations: 100 nM and 1000 nM (sheet 'Samples'), CATDS: 8.8361902766531698E-3), 1370 nM; in experiment [6] (compound concentrations: 100 nM and 1000 nM (sheet 'Samples'), CATDS: 1.87889991520305E-2), 150 nM; in experiment [7] (compound concentrations: 100 nM and 1000 nM (sheet 'Samples'), CATDS: 1.7701594212269099E-2), 169 nM. Moreover, the potency estimated from few doses in [8] (compound concentrations: 100 nM and 1000 nM (sheet 'Samples'), CATDS: 1.7554405068834999E-2) is 172 nM; in experiment [10] (compound concentrations: 100 nM and 1000 nM (sheet 'Samples'), CATDS: 1.18071418274956E-2), 457 nM; in experiment [11] (compound concentrations: 100 nM and 1000 nM (sheet 'Samples'), CATDS: 8.5136949732422407E-3), 1670 nM.

With `Cc1cccc(-c2nc(Nc3ccncc3)c3sccc3n2)n1` [GW869641X], the results for the potency estimated from few doses in experiment [10] (setting [19]) and in [12] were 722 nM and 363 nM, respectively.

`NCCNS(=O)(=O)c1ccc(-c2ccnc3[nH]ccc23)cc1` [GSK977617A]: the potency estimated from few doses in [2] (setting [19]) is 1330 nM; in [13] (setting [19]) it was 442 nM; in experiment [3] (setting [19]), 757 nM; in experiment [4] (setting [19]) it was 723 nM; in experiment [5] (setting [19]), 1780 nM; in experiment [6] (setting [19]), 1010 nM. Further, the potency estimated from few doses in [7] (setting [19]) was 936 nM; in [1] (setting [19]) it was 621 nM; in experiment [10] (setting [19]), 974 nM; in [11] (setting [19]), 718 nM.

Consider `CCOC(=O)N1CCC(n2cnc(-c3ccc(F)cc3)c2-c2ccnc(N)n2)CC1` [SB-219952], for which the potency estimated from few doses in experiment [2] (compound concentrations: 100 nM and 1000 nM (sheet 'Samples'), CATDS: 1.0061198930866599E-2) is 853 nM; in experiment [3] (compound concentrations: 100 nM and 1000 nM (sheet 'Samples'), CATDS: 1.06273677269496E-2) it was 745 nM; in [4] (compound concentrations: 100 nM and 1000 nM (sheet 'Samples'), CATDS: 1.16401500305403E-2) it was 603 nM; in [5] (compound concentrations: 100 nM and 1000 nM (sheet 'Samples'), CATDS: 9.5797280308489805E-3), 971 nM; in [10] (compound concentrations: 100 nM and 1000 nM (sheet 'Samples'), CATDS: 1.44232329790909E-2), 387 nM; in experiment [11] (compound concentrations: 100 nM and 1000 nM (sheet 'Samples'), CATDS: 8.7591953148760202E-3), 1260 nM.

With `O=C1NC(=O)/C(=C/c2ccc3ncccc3c2)S1` [RO4603632-000], in [9] (compound concentrations: 100 nM and 1000 nM (sheet 'Samples'), CATDS: 0.208226533332634), the potency estimated from few doses was 948 nM.

Regarding `COc1ccc(Nc2ncc(C#N)c(Nc3ccccc3C(N)=O)n2)cc1N1CCN(C)CC1.Cl` [GSK1558669A], the potency estimated from few doses in experiment [14] was 671 nM; in experiment [6] (compound concentrations: 100 nM and 1000 nM (sheet 'Samples'), CATDS: 8.8706126087949692E-3) it was 276 nM; in experiment [15] it was 72.7 nM; in experiment [7] (compound concentrations: 100 nM and 1000 nM (sheet 'Samples'), CATDS: 6.9772111779179699E-3) it was 724 nM; in experiment [16], 1030 nM; in experiment [11] (compound concentrations: 100 nM and 1000 nM (sheet 'Samples'), CATDS: 1.40188360119969E-2), 77.8 nM.

For `CN(c1ccc(NC(=O)Nc2cccc(Cl)c2)cc1)c1ccnc(N)n1.Cl` [GW830707A], the potency estimated from few doses in experiment [17] (compound concentrations: 100 nM and 1000 nM (sheet 'Samples'), CATDS: 1.08451954536147E-2) is 1270 nM; in [13] (compound concentrations: 100 nM and 1000 nM (sheet 'Samples'), CATDS: 2.2022337119778398E-2), 40.9 nM; in experiment [8] (compound concentrations: 100 nM and 1000 nM (sheet 'Samples'), CATDS: 2.8595787466671799E-2) it was 22.6 nM; in experiment [1] (compound concentrations: 100 nM and 1000 nM (sheet 'Samples'), CATDS: 9.7555331639362503E-2), 3.28 nM; in experiment [18] (compound concentrations: 100 nM and 1000 nM (sheet 'Samples'), CATDS: 3.6596827517009503E-2) it was 14.2 nM.

In the case of `Cl.ON=C1CCc2cc(-c3nc(C4CCNCC4)[nH]c3-c3ccncc3)ccc21` [SB-614067-R], in experiment [10] (setting [19]), the potency estimated from few doses is 320 nM.

For the compound `Cl.Cl.NCC(C(=O)Nc1cc(Br)c(-c2ccnc3[nH]ccc23)s1)c1ccccc1.NCC(C(=O)Nc1cc(Br)c(-c2ccnc3[nH]ccc23)s1)c1ccccc1` (stereo not shown) [GSK1269851A], the potency estimated from few doses in [2] (setting [19]) is 1610 nM; in experiment [3] (setting [19]) it was 674 nM; in experiment [4] (setting [19]), 516 nM; in experiment [5] (setting [19]), 1180 nM; in experiment [6] (setting [19]) it was 680 nM; in experiment [7] (setting [19]) it was 586 nM. Moreover, the potency estimated from few doses in experiment [18] (setting [19]) was 894 nM; in [11] (setting [19]) it was 705 nM.

For `Fc1ccc(-c2c(-c3ccncc3)[nH]c3cccnc23)cc1` [RO1153853-000], in experiment [10] (compound concentrations: 100 nM and 1000 nM (sheet 'Samples'), CATDS: 7.5197956220231496E-2), the potency estimated from few doses was 498 nM.

As to `CCn1c(-c2nonc2N)nc2c(C#CC(C)(C)O)nc(O[C@@H](CN)c3ccccc3)cc21.O=C(O)C(F)(F)F` [GSK1007102B], the potency estimated from few doses was 952 nM in [17] (setting [19]), 191 nM in experiment [13] (setting [19]) and 9.31 nM in [1] (setting [19]).

The values are drawn from PMC11062922 (Nature Chemical Biology, 2023).
